Screening results: PubChem, National Center for Advancing Translational Sciences (NCATS)
TDP1 cell noCPT: qHTS for Inhibitors of human tyrosyl-DNA phosphodiesterase 1 (TDP1): qHTS in cells in absence of CPT. DT40 Tdp1-/- hTDP1 cells, no CPT, ATP luminescence, 48 h. AID 686978, 2013. actives 15% (n = 420,000). Potency, µM (doses to about 46.2 µM), for inactives: top-dose activity change, negative = growth inhibition, usual class: inhibitors; note: potency is the fitted concentration of half-maximal effect; % is set by controls: 0 for no effect and ±100 for the full control effect; nearly all actives have a fitted effect of over 55% in size
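Growth kinetics read by CellTiter-Glo luminescence after ≥48 hr at 37 °C. Cells: DT40 Tdp1-/- stably carrying human TDP1, 400 per well, compound exposure in the absence of CPT (DMSO vehicle).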
IL-1B inflam inh: inhibitors of inflammasome signaling (IL-1 beta secretion); THP-1 LPS/ATP IL-1B secretion, AlphaLISA, 16 h; hits give low values; activity change, % at 57.5 µM; actives 4.7% (n = 360,000); in the data active = activity change below about -50%; inconclusive = mostly about -30% to -49%; note: % is set by controls: 0 for no effect and ±100 for the full control effect
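Secreted IL-1B measured by AlphaLISA bead assay after 16 h compound exposure of THP-1 cells; compounds (final up to 57.5 uM) added 1 h before LPS (250 ng/mL) and ATP (1.25 mM) stimulation; lower signal means less secretion.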
HepG2 tox: counter-screen for TGF-b inhibitors: cytotoxicity in HepG2 cells. HepG2 CAGA-GFP viability, ATP luminescence, 18 h. Potency, µM (titrated, usually from 46.1 µM), inactives show top-dose activity change, negative = cytotoxicity, actives largely listed as cytotoxic. actives 0.76% (n = 410,000). AID 588856; note: potency is the fitted concentration of half-maximal effect
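HepG2 CAGA-GFP cells (1000/well, DMEM with 1% FBS) received compound, then TGF-beta at 500 pg/mL final, and were incubated 18 hours at 37 degrees C. Viability was read by CellTiter-Glo luminescence. Media-only wells were set as complete cell-killing and DMSO as no toxicity.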
TGFb SMAD3 inh: inhibitors of TGF-b signaling | HepG2 CAGA-GFP TGF-b/SMAD3 reporter, GFP fluorescence, 18 h; TGF-beta stimulated, 500 pg/mL final | Potency, µM (titrated, usually from 46.1 µM), for inactives: at the top dose activity, negative = inhibition, actives largely listed as inhibitors | actives 1.2% (n = 410,000) | AID 588855; note: potency is the fitted concentration of half-maximal effect; % is set by controls: 0 for no effect and ±100 for the full control effect; nearly all actives have a fitted effect of over 65% in size
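Per well, imaged GFP fluorescence of HEPG2 CAGA-GFP cells gives the signal; cells get compound, then TGF-beta (500 pg/mL final), 18 h at 37 degrees C; %Activity versus -TGF-beta and +DMSO controls.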
DT40 TDP1 CPT: DT40-hTDP1 cell growth loss with CPT | chicken DT40 Tdp1-/-;hTDP1 cells + 20 nM CPT, ATP luminescence, 48 h | actives 12% (n = 420,000) | Potency, µM (highest dose often 46.2 µM), for the others: top-dose activity change, negative = growth inhibition, usual class: inhibitors; note: potency is the fitted concentration of half-maximal effect; % is set by controls: 0 for no effect and ±100 for the full control effect; nearly all actives have a fitted effect of over 55% in size
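Chicken DT40 Tdp1-/- cells complemented with human TDP1, 400 cells/well, exposed to compounds plus 20 nM camptothecin for at least 48 h at 37 C; viability read as ATP content by CellTiter-Glo luminescence.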
ASM inhibitor: blocks human secretory acid sphingomyelinase. AID 504937. placental ASM, HMU-PC fluorogenic substrate, 60 min. P17405. actives 0.006% (n = 340,000). Potency, µM (doses to about 57.5 µM), without a hit: top-dose activity change, negative = inhibition, actives largely listed as inhibitors; note: potency is the fitted concentration of half-maximal effect
Target sequence (P17405 47-631 limits assumed): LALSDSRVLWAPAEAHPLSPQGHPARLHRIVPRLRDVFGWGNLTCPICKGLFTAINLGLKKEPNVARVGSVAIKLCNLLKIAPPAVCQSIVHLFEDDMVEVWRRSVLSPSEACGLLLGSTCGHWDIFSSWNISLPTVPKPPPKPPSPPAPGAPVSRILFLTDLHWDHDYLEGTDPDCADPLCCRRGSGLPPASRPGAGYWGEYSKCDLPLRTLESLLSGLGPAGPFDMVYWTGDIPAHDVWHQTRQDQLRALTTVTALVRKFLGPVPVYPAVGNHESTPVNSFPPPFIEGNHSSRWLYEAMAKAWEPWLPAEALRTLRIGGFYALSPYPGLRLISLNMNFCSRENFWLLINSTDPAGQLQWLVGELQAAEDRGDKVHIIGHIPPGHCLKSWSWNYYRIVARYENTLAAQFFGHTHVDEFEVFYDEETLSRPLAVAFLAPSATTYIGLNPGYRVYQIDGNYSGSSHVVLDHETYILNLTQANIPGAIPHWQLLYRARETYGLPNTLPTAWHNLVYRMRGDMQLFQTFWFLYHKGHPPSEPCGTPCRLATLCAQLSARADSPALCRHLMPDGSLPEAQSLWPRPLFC
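Steps: dispense placental human ASM, pin compound, wait 10 min at room temperature, add HMU-PC0 substrate at 9 uM final, incubate 60 min at 37 °C, add stop solution raising pH to 10, read fluorescence.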
An asterisk follows results filed as active; i = inactive; ? = inconclusive; . = no result shown. The list is not random: actives were taken first. Their share in the collection is about 19%. Unless noted, calls come from the whole dose curve; as a rule, active = well fitted curve in the direction sought with a large enough effect; inconclusive = small, poorly fitted or top-dose-only effect, or another doubt; inactive = no such curve, though single readings can be large; an effect the other way counts as inactive or inconclusive.

SMILES	TDP1 cell noCPT	IL-1B inflam inh	HepG2 tox	TGFb SMAD3 inh	DT40 TDP1 CPT	ASM inhibitor
Cc1nc(NCc2ccccn2)c2c3c(sc2n1)CCCC3	21µM*	-54*	-7%	-1%	?	0%
COc1cccc2sc(N(CCN(C)C)C(=O)c3ccc4c(c3)CCCC4)nc12	?	i	-39%	-26%	?	-2%
CC(C)(C)[C@H]1COC(=O)[C@@H](Cc2ccc(F)cc2)C/C=C\C[C@@H](CC(=O)N[C@@H](CO)Cc2ccccc2)C(=O)N1	18µM*	-25	-15%	-9%	?	1%
Cc1c(C)n(Cc2ccc(F)cc2)c2ccc(C(=O)N3CCN(c4ccc(Cl)cc4)CC3)cc12	?	.	-6%	-17%	18µM*	.
COc1cc(CNc2ccc3[nH]c(=O)[nH]c3c2)ccc1OCc1ccc(F)cc1Cl	?	?	-1%	-3%	?	-1%
C#CCOCCOCCOCCNc1nc(N2CCN(C(=O)Cn3cc(CCCCN)nn3)CC2)nc(N2CCN(C(=O)Cn3cc(CC(C)O)nn3)CC2)n1 (stereo unspecified)	5%	-1	3%	3%	-7%	7%
COc1ccc(C(O)c2nc(-c3ccc(N(C)C)cc3)cs2)cc1 (stereo unspecified)	18µM*	-7	-21%	1%	?	.
CS(=O)(=O)N1CCN(c2ccccc2NC(=O)c2ccc(-c3ccc(Br)cc3)o2)CC1	?	22	-7%	-4%	?	-1%
CC(=O)N1CCc2cc(S(=O)(=O)NC(C(=O)Nc3ccc4c(c3)OCCO4)C(C)C)ccc21 (stereo unspecified)	-11%	10	-24%	-7%	-1%	4%
CC(C)CN(CCCNC(=O)Cn1ncc2c3ccccc3n(C)c2c1=O)CC(C)C	-17%	.	-2%	11%	-3%	.
COc1ccc(C2C=C3CNS(=O)(=O)C3CC2OC(=O)c2ccc(Cl)cc2)cc1 (stereo unspecified)	.	.	-103%	?	.	.
Nc1nc2ccccc2n1C(=O)CCc1ccccc1	18µM*	4	-22%	3%	?	2%
CCC(CC)C(=O)Nc1nnc(S(=O)(=O)N2CCCC2)s1	-8%	-10	-2%	2%	2%	3%
COc1ccccc1CNC(=O)CSc1ncc2c(n1)-c1ccc(Cl)cc1N(Cc1ccccc1)S2(=O)=O	?	.	-1%	-1%	?	.
Cc1ccc(Oc2ccc(/C=N/O)cn2)cc1	16µM*	-12	-5%	13%	23µM*	1%
Cc1ccc(C(=O)NC(=S)Nc2ccc(Oc3ccc(Cl)cc3)cc2)cc1	21µM*	0	9%	-5%	?	0%
O=C(Nc1ccccc1F)c1coc(=O)c(Br)c1	1.6µM*	0	2%	12%	0.52µM*	i
COc1ccc(C(=O)CC(C(=O)O)c2ccc3c(c2)OCO3)cc1OC (stereo unspecified)	5%	-4	3%	1%	7%	.
COc1ccc(S(=O)(=O)Nc2cc(S(=O)(=O)c3ccccc3)c(O)cc2C)cc1	-14%	-2	3%	16%	-18%	-4%
CCOC(=O)C1=CCN(S(=O)(=O)c2ccccc2C)C1c1ccc(Cl)c(Cl)c1 (stereo unspecified)	?	4	-23%	?	?	.
O=C(C[n+]1cccc(C(=O)Nc2ccccc2)c1)c1ccccc1	18µM*	-4	.	.	?	.
COCCCNc1nc2c(c(=O)n(C)c(=O)n2C)n1Cc1ccccc1	12µM*	.	-25%	0%	16µM*	.
Cc1ccc(NC(=O)C(c2ccccc2)N2CCN(CC(=O)NC3CC3)CC2)cc1Cl (stereo unspecified)	?	-21	-14%	-29%	?	2%
Cc1nc(Nc2ccc3c(c2)OCCO3)c2c(C)c(C)sc2n1	21µM*	-15	-14%	6%	?	-3%
COc1ccc2c(c1)C(=NO)c1cc(OC)ccc1-2	?	?	-41%	-10%	?	-6%
SMILES	TDP1 cell noCPT	IL-1B inflam inh	HepG2 tox	TGFb SMAD3 inh	DT40 TDP1 CPT	ASM inhibitor
O=C(Cn1ccccc1=S)c1ccc(Cl)c(Cl)c1	-21%	-81*	18%	-4%	-2%	0%
COc1ccc(CCNc2nc(C)cc(C)c2C#N)cc1OC	-25%	-16	-11%	-10%	?	3%
COc1ccc(C(=O)Nc2c(-c3ccccc3)nc3ccccn23)c(OC)c1	?	-5	0%	-2%	?	0%
CCC(=O)Nc1ccc2c(c1)OC[C@@H](C)N(Cc1cccc(F)c1)C[C@@H](C)[C@@H](OC)CN(C)C2=O	23µM*	4	.	.	?	.
COc1ccc2nc(-c3ccc(N)cc3)[nH]c2c1	?	?	-18%	6%	?	0%
Cn1nc(CC(=O)Nc2ncc(Br)s2)c2ccccc2c1=O	?	15	7%	-14%	10µM*	-1%
CN(C)c1ccc(/C=C2\c3ccccc3C(=O)N2c2ccccc2)cn1	-20%	25	-44%	1%	9.2µM*	.
COc1ccc(C(=O)Cn2c(Cl)nc3c2c(=O)n(C)c(=O)n3C)cc1	21µM*	38	-8%	0%	?	1%
CC1(C(=O)Nc2cnc3ccccc3c2)CCN1C(=O)C/C=C/c1ccccc1 (stereo unspecified)	6.5µM*	0	8%	32%	3.3µM*	.
CCOCCn1c(=O)c2c(nc3n2CC(C)CN3CCc2ccccc2)n(C)c1=O (stereo unspecified)	?	-5	1%	-1%	26µM*	-1%
Cc1ccccc1NC(=O)CSc1c(C(C)C)cnc2c1c(=O)n(C)c(=O)n2C	?	.	-3%	-20%	-52%	.
CCSc1nnc(-c2cccc(S(=O)(=O)N(C)C)c2)n1-c1cc(OC)ccc1OC	?	9	-27%	23%	14µM*	3%
Cc1c([N+](=O)[O-])cc(N2C(=O)C=CC2=O)cc1[N+](=O)[O-]	1.6µM*	-15	0%	2%	0.73µM*	-2%
COc1ccc(NS(=O)(=O)c2ccc(-c3coc(C)n3)cc2)cc1OC	2.1µM*	?	-12%	-21%	4.1µM*	0%
